Results filed as inconclusive are left out. Calls of active or inactive are those of the source. Calls come from the whole dose curve; as a rule, active = well fitted inhibition curve with a large enough effect; inconclusive = small, poorly fitted or top-dose-only effect; inactive = flat fitted curve, though single readings scatter. *1 amine or outer side, *2 acyl side, *3 side chain or, on linkers, in order; H or OH if unused. Where a SMILES comes first, the peptide text is derived from it. Bridges are numbered along the chain shown (N, C = ends). [ ]: non-standard residue; d: D form. The star is where a group is joined. X5 = NC1=N[C@@H]([C@H](N[*:1])C(=O)[*:2])C[C@H](O)N1; X1 = CC[C@@H](C)[C@@H](N)C1=N[C@H](C(=O)*)CS1; ΔAla(Z-3-ureido) = NC(=O)N/C=C(\N)C(=O)O; d(aIle) = CC[C@H](C)[C@@H](N)C(=O)O; β3hOrn = NCCC[C@H](N)CC(=O)*; dOrn = NCCC[C@@H](N)C(=O)O; Dap = NC[C@H](N)C(=O)O
The molecules below were run against Voltage-gated inwardly rectifying potassium channel KCNH2 (Homo sapiens) (UniProt Q12809) (assay: qHTS Assay for Small Molecule Inhibitors of the Human hERG Channel Activity (AID 588834;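 note: lower thallium flux fluorescence means stronger hERG block; nearly all actives have a fitted effect of over 50% in size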; for activity change, negative = inhibition: top concentration of the series differs between compounds)). Conditions: U2OS BacMam hERG, FluxOR thallium flux fluorescence; series mostly up to 46.1 µM; activity change, negative = inhibition: at the top concentration.
Summary of the method: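 Thallium-flux (FluxOR) read-out on FDSS: fluorescence read 10 s before and 2 min after stimulation buffer. hERG-BacMam-transduced U2OS cells, compound exposure about 10 min. AC50 by standard Hill equation.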
% is set by controls: 0 for no effect and ±100 for the full control effect; potency is the fitted concentration of half-maximal effect.

Voltage-gated inwardly rectifying potassium channel KCNH2 (Homo sapiens), sequence (Q12809 whole entry, looked up): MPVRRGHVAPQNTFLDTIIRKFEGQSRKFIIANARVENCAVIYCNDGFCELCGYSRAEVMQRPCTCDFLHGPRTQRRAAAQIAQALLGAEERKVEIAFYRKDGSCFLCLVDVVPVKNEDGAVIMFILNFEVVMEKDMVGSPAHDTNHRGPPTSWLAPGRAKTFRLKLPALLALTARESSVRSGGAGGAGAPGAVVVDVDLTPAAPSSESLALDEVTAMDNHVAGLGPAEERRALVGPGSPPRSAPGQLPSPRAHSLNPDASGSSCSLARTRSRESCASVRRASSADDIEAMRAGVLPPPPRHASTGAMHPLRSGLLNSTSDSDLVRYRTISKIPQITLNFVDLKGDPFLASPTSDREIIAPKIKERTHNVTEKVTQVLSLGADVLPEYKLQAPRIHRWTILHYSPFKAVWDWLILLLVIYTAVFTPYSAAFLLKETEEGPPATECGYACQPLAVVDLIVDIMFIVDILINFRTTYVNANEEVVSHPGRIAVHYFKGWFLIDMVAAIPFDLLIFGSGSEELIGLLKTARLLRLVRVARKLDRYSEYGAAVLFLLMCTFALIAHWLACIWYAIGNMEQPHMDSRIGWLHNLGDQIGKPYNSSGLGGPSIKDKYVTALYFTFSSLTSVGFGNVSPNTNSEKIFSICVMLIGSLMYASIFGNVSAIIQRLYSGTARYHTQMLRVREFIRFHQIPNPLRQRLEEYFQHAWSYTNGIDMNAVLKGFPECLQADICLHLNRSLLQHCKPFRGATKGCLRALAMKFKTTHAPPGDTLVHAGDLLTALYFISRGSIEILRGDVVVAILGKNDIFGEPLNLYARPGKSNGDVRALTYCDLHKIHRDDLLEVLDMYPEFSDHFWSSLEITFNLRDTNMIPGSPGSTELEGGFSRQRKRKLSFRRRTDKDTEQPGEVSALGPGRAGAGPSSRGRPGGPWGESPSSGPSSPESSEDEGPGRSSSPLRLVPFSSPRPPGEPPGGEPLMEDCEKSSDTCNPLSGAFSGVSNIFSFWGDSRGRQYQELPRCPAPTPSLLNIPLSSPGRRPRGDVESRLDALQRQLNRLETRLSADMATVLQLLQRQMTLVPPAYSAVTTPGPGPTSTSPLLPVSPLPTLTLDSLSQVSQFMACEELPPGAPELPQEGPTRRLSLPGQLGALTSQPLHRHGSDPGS

Molecule	activity change, negative = inhibition	Potency
CC[C@@H](C)[C@@H](N)C1=N[C@H](C(=O)N[C@@H](CC(C)C)C(=O)N[C@@H](CCC(=O)O)C(=O)N[C@@H](C(=O)N[C@@H]2CCCCNC(=O)[C@@H](CC(N)=O)NC(=O)[C@@H](CC(=O)O)NC(=O)[C@@H](Cc3cnc[nH]3)NC(=O)[C@@H](Cc3ccccc3)NC(=O)[C@@H]([C@H](C)CC)NC(=O)[C@@H](CCCN)NC2=O)[C@@H](C)CC)CS1 (X1-LE[d(aIle)][dK][dOrn][dI][dF][dH][dD][dN]; lactam 4-C)	2.25% [at 20.6 µM] (inactive)	
CCCCCCCCCCCC(=O)OC[C@@H](O)C1OC[C@H](O)[C@H]1O (some centres undefined)	13.1% (inactive)	
CO[C@H]1C[C@H](O[C@H]2[C@H](C)[C@@H](O[C@@H]3O[C@H](C)C[C@H](N(C)C)[C@H]3O)[C@@H](C)C[C@]3(CO3)C(=O)[C@H](C)[C@@H](O)[C@@H](C)[C@@H](C)OC(=O)[C@@H]2C)O[C@@H](C)[C@@H]1O	1.18% [at 20.6 µM] (inactive)	
CC(O)[C@H]1CC[C@H]2[C@@H]3CC[C@@H]4C[C@@H](O)CC[C@]4(C)[C@H]3CC[C@]12C (some centres undefined)	-11.5% (inactive)	
CCC(Oc1ccccc1)C(=O)N[C@@H]1C(=O)N2[C@@H]1SC(C)(C)[C@@H]2C(=O)O (some centres undefined)	13.4% (inactive)	
CCN(CC)C(=O)[C@]1(c2ccccc2)C[C@@H]1CN	12.1% (inactive)	
NC(=O)[C@@H]1C[C@]2(NC(=O)NC2=O)c2cc(F)ccc2O1	11.6% (inactive)	
CC(=O)OCC(=O)[C@@]1(O)CC[C@H]2[C@@H]3CCC4=CC(=O)CC[C@]4(C)C3=CC[C@@]21C	19.5% (inactive)	
CO[C@@]1(NC(=O)C2SC(=C(C(N)=O)C(=O)O)S2)C(=O)N2C(C(=O)O)=C(CSc3nnnn3C)CS[C@@H]21 (some centres undefined)		7.08 µM (active)
CC(CN1c2ccccc2Sc2cccnc21)N(C)C (centres undefined)		0.891 µM (active)
CC(C)CN(C[C@@H](OP(=O)(O)O)[C@H](Cc1ccccc1)NC(=O)O[C@H]1CCOC1)S(=O)(=O)c1ccc(N)cc1	22.9% (inactive)	
NCCC[C@H](N)CC(=O)N[C@H]1CNC(=O)[C@H]([C@H]2C[C@H](O)NC(N)=N2)NC(=O)/C(=C/NC(N)=O)NC(=O)[C@H](CO)NC(=O)[C@H](CO)NC1=O (β3hOrn-[Dap]SS[ΔAla(Z-3-ureido)][X5]; lactam 1-C)	21.1% (inactive)	
C=C1CC[C@H](O)CC1=C/C=C1\CCC[C@]2(C)[C@@H]([C@H](C)/C=C/[C@H](C)C(C)C)CC[C@@H]12	-9.25% (inactive)	
CC(=O)[C@@]1(O)CC[C@H]2[C@@H]3C=C(Cl)C4=CC(=O)[C@@H]5C[C@@H]5[C@]4(C)[C@H]3CC[C@@]21C	3.34% (inactive)	
CC(C)C[C@H](NC(=O)[C@@H](Cc1c[nH]c2ccccc12)NC(=O)[C@H](Cc1ccc(O)cc1)NC(=O)[C@H](CO)NC(=O)[C@H](Cc1c[nH]c2ccccc12)NC(=O)[C@H](Cc1cnc[nH]1)NC(=O)[C@@H]1CCC(=O)N1)C(=O)N[C@@H](CCCN=C(N)N)C(=O)N1CCC[C@@H]1C(=O)NCC(N)=O	-6.85% (inactive)	
H-RKDVY-OH	2.74% (inactive)	
O=C1/C(=C\c2cccs2)CCC/C1=C\c1cccs1	-17.2% (inactive)	
O=C(O)c1ccc(NC2OC[C@@H](O)[C@H](O)[C@H]2O)cc1 (some centres undefined)	7.99% (inactive)	
CCC(=O)OC(OP(=O)(CCCCc1ccccc1)CC(=O)N1C[C@H](C2CCCCC2)C[C@H]1C(=O)O)C(C)C (some centres undefined)	-4.65% (inactive)	
CC1(C)[C@H]2CC[C@]1(C)[C@H](O)C2	29% (inactive)	

Molecule	activity change, negative = inhibition	Potency
NC[C@H]1O[C@H](O[C@H]2[C@H](O)[C@@H](O[C@H]3O[C@H](CO)[C@@H](O)[C@H](N)[C@H]3O)[C@H](N)C[C@@H]2N)[C@H](N)C[C@@H]1O	0.829% [at 20.6 µM] (inactive)	
NC[C@@H]1O[C@H](O[C@H]2[C@@H](O)[C@H](O[C@@H]3[C@@H](O)[C@H](N)C[C@H](N)[C@H]3O[C@H]3O[C@H](CO)[C@@H](O)[C@H](O)[C@H]3N)O[C@@H]2CO)[C@H](N)[C@@H](O)[C@@H]1O	-7.02% (inactive)	
Cc1ccc(S(=O)(=O)NC(=O)N[C@@H](C)Cc2ccccc2)cc1	13.4% (inactive)	
CC(C)(C)NCC(O)c1ccc(O)c(CO)n1 (centres undefined)	-25.2% (inactive)	
COc1ccc2cc([C@H](C)CO)ccc2c1	6.8% (inactive)	
CN1CCN(C(c2ccccc2)c2ccc(Cl)cc2)CC1 (centres undefined)		5.62 µM (active)
CC(C)N1CCN(c2ccc(OC[C@H]3CO[C@](Cn4cncn4)(c4ccc(Cl)cc4Cl)O3)cc2)CC1		8.91 µM (active)
CO/N=C(\C(=O)N[C@@H]1C(=O)N2C(C(=O)O)=CCS[C@H]12)c1csc(N)n1	9.15% (inactive)	
OC[C@H]1O[C@@H](O[C@H]2[C@H](O)[C@@H](O)[C@H](O)O[C@@H]2CO)[C@H](O)[C@@H](O)[C@@H]1O	18.8% (inactive)	
CO[C@H]1C=CO[C@@]2(C)Oc3c(C)c(O)c4c(O)c(cc(O)c4c3C2=O)NC(=O)/C(C)=C\C=C/[C@H](C)[C@H](O)[C@@H](C)[C@@H](O)[C@@H](C)[C@H](OC(C)=O)[C@@H]1C	13.9% (inactive)	
OCCN1CCN(CC/C=C2/c3ccccc3Sc3ccc(Cl)cc32)CC1		1.58 µM (active)
C=C1[C@H](CO)[C@@H](O)C[C@@H]1n1cnc2c(=O)[nH]c(N)nc21	-0.589% (inactive)	
C=CC[N@@+]12CC[C@@]34c5ccccc5N5/C=C6/[C@H]7C[C@H]8[C@@]9(CC[N@@+]8(CC=C)C/C7=C/CO)c7ccccc7N(/C=C(/[C@@H](C[C@@H]31)/C(=C\CO)C2)[C@H]54)[C@@H]69	5.19% [at 20.6 µM] (inactive)	
NC(Cc1ccccc1)C(=O)O (centres undefined)	12.1% (inactive)	
CC(C)C[C@@H](NC(=O)[C@@H](O)[C@H](N)Cc1ccccc1)C(=O)O	7.66% (inactive)	
COC1[C@@H](O[C@@H]2O[C@H](C)[C@@H](O[C@H]3C[C@@](C)(O)[C@H](OC(=O)CC(C)C)[C@H](C)O3)[C@H](N(C)C)[C@H]2O)[C@@H](CC=O)C[C@@H](C)[C@@H](O)/C=C/C=C/C[C@@H](C)OC(=O)C[C@H]1OC(C)=O (some centres undefined)	0.454% [at 20.6 µM] (inactive)	
C=C1CC[C@H](O)CC1=C/C=C1\CCC[C@]2(C)[C@@H]([C@H](C)CC[C@@H](O)C(C)(C)O)CC[C@@H]12	8.21% (inactive)	
CC(C)[C@@H]1CC[C@@H](C)C[C@H]1OC(=O)c1ccccc1O	5.36% (inactive)	
C=Cc1c(C)c2cc3nc(cc4[nH]c(cc5nc(cc1[nH]2)C(C)=C5CCC(=O)OC)c(CCC(=O)O)c4C)[C@@]1(C)C3=CC=C(C(=O)OC)[C@H]1C(=O)OC	1.17% (inactive)	

From PubChem BioAssay (NCATS)
